Hit rate of the full screen: of about 400,000 compounds, about 5,500 (1.4%) were called active. About 9% were inconclusive and are not listed. Calls follow the shape of the dose curve; as a rule, active = well fitted cell-killing curve with a large enough effect; inconclusive = small, poorly fitted or top-dose-only effect, or effect the other way; inactive = flat fitted curve, though single readings scatter. This excerpt belongs to a sample that is enriched for actives.
assay: qHTS assay for MDR1-selective chemotherapeutics: Primary screen using the parental adenocarcinoma cell KB-3-1; conditions: KB-3-1 viability, CellTiter-Glo ATP luminescence, 72 h; series mostly up to 46.1 µM; activity change, negative = cytotoxic: at the top concentration; also: nearly all actives have a fitted effect of over 60% in size
Description: A prime difficulty in effectively treating cancer is the development of cellular resistance to multiple structurally unrelated anticancer drugs, a phenomenon known as multidrug resistance (MDR). […] Numerous strategies to overcome P-gp-mediated MDR have been explored, including the design of drugs that evade recognition and efflux, and development of inhibitors to block efflux and restore drug accumulation. […] An alternative approach is to exploit resistance by identifying drugs that target MDR cells over the non-resistant parental cells from which they were selected. […] The development of MDR1-selective agents represents a new strategy for resolving multidrug resistance, as it remains a long-standing clinical challenge for cancer chemotherapy.
Our goal is to identify compounds that selectively kill P-gp-expressing MDR cells. We will identify MDR1-selective compounds by comparing toxicity of compounds in the screening library against parental, drug-naive (KB-3-1) adenocarcinoma cells as well as their drug-selected MDR sub-line (KB-V1). The differential toxicity of compounds against these two cell lines will be used to identify MDR1-selective compounds, whose cytotoxicity is potentiated, rather than diminished, by P-gp expression. This assay will be utilized to conduct a quantitative high-throughput screen (qHTS) in collaboration with the NIH Chemical Genomics Center to identify selective agents, and probe hits arising from the screen will be validated using secondary assays and characterized through a well-established follow-up research program. This screen was run against the entire NCGC library collection of about 400,000 compounds.
NIH Molecular Libraries Probe Production Network [MLPCN]
NIH Chemical Genomics Center [NCGC]
PI: Michael Gottesman PhD, National Cancer Institute, NIH
Briefly, 5 microL of media containing either KB-3-1 cells (columns 1-2, 4-48) are dispensed into Greiner white, treated solid-bottom 1536-well assay plates (media-only control is added to column 3). Compounds are then transferred via Kalypsys pin tool equipped with 1536-pin array (10 nL slotted pins, V&P Scientific, San Diego, CA). Following addition of compound, the plates are incubated at 37 degrees C for 72 hours. CellTiter-Glo (2.5 µL/well) is then added, and the plates are read in a ViewLux reader (Perkin-Elmer, clear luminescence filter, 1 second exposure, 1x binning) following a 10 minute incubation. All cells are dispensed in DMEM phenol-red free media containing 10% FBS.
Library plates were screened starting from the lowest and proceeding to the highest concentration. Vehicle-only plates, with DMSO being pin-transferred to columns 5-48, will be inserted uniformly at the beginning and the end of each library in order to monitor and record any shifts in the background, which can be affected by reagent dispensers or loss in enzyme activity over time. Screening data will be corrected, normalized, and concentration-effect relationships will be derived by using publicly-available NCGC, NCATS curve fitting algorithms (http://ncgc.nih.gov/pub/openhts).
% is scaled to controls: 0 for no effect and ±100 for the full control effect; potency is read from the fitted curve at half-maximal effect.

SMILES | Potency | activity change, negative = cytotoxic
c1cc2c(c(NC3=NCCCS3)c1)CCCC2 |  | -15.7% (inactive)
O=c1c2ccccc2[nH]c(=S)n1-c1cccc(Cl)c1 |  | -23.5% (inactive)
O=C(O)/C=C/c1ccc2c(c1)OCO2 |  | -11.5% (inactive)
COC(=O)CN(CCCl)P1(=O)OCCCN1CCCl (stereo not given) |  | 23.9% (inactive)
COc1cc(C(=O)N2Cc3ccc(Br)cc3-n3nncc3C2)cc(OC)c1OC |  | 0.0564% (inactive)
O=C(NC1CCCCC1)N1Cc2cc(N3CCCCC3)ccc2-n2nncc2C1 |  | 0.03% (inactive)
ClCCN(CCCl)c1ccc(C=Nc2ccc(/C=C/c3ccnc4ccccc34)cc2)cc1 |  | -0.0871% (inactive)
O=C1NCN(c2ccccc2)C12CCN(C(c1cccs1)c1nnnn1C1CCCCC1)CC2 (stereo not given) |  | 0.0564% (inactive)
Cc1nnc(NC(=O)c2cccn(Cc3cccc(F)c3)c2=O)s1 |  | 0.206% (inactive)
C[C@]12CCC3C(CC[C@H]4C[C@@H](O)CC[C@]34C)C1CC[C@@H]2O (stereo not given in full) |  | 22.6% (inactive)
Cc1ccc(OC(=O)N(C)C[C@@H]2OCc3cnnn3CCCC(=O)N([C@H](C)CO)C[C@@H]2C)cc1 |  | 8.17% (inactive)
CCC(C)(O)C(=O)OC1C(=O)OC2CC3C(C)=CC(=O)C(O)C3(C)C3C4(O)OCC23C1C(C)C4O (stereo not given) | 0.291 µM (active) | 
O=C(O)c1cc[c]([Sb](=[O])([OH])[OH])cc1[N+](=O)[O-] |  | 29% (inactive)
C[C@]12CC[C@H](O)C[C@H]1CC[C@@H]1C2CC[C@]2(C)[C@@H](C3=CC(=O)OC3)[C@@H](O)C[C@]12O (stereo not given in full) | 2.31 µM (active) | 
CCOC(=O)c1c(N)n(Cc2ccccc2)c2nc3ccccc3nc12 |  | -11.6% (inactive)
COc1ccc(NC(=O)N2Cc3ccccc3-n3nncc3C2)cc1 |  | 6.29% (inactive)
C[C@H]1CN([C@@H](C)CO)C(=O)CCCn2nncc2CO[C@H]1CN(C)C(=O)Oc1cccc2ccccc12 |  | 0% (inactive)
COC(=O)C1=C(c2ccccc2)C[C@@H]2CC[C@H]1N2C(=O)NCc1ccco1 |  | -2.82% (inactive)
CC(C)CN1Cc2cc(N3CCCCC3)ccc2-n2nncc2C1 |  | 0.0564% (inactive)
COc1cccc(C(c2nnnn2-c2ccc3c(c2)OCCO3)N2CCC3(CC2)C(=O)NCN3c2ccccc2)c1OC (stereo not given) |  | -1.93% (inactive)

SMILES | Potency | activity change, negative = cytotoxic
CCOC(=O)[C@]12Cc3cc(OC)ccc3[C@H]1N(C(C)C)C(=O)c1ccccc12 | 6.51 µM (active) | 
CCCCn1c(O)c(C(CC)=NCc2ccco2)c(=O)[nH]c1=O |  | -0.31% (inactive)
CC(=O)NCC1=C(c2ccc3ccccc3c2)C[C@@H]2CC[C@H]1N2Cc1ccco1 |  | 1.55% (inactive)
COc1cc(Cn2c(N)c(C(=O)NCc3ccco3)c3nc4ccccc4nc32)cc(OC)c1OC | 23.1 µM (active) | 
C[C@]12CCC3C(CC[C@H]4C[C@@H](O)CC[C@]34C)C1C[C@@H](O)[C@H]2O (stereo not given in full) |  | -0.788% (inactive)
CCCCCCCCCCCCn1ccc(=N)cc1 | 1.3 µM (active) | 
CCC(=NCCCO)c1c(O)n(-c2ccc(OC)cc2)c(=O)[nH]c1=O |  | 0% (inactive)
O=C1C2CCN(CC2)C1(CO)CO |  | 3.63% (inactive)
Cn1cc(/C=C/c2nc3ccccc3c(=O)n2-c2ccccc2)c2ccccc21 |  | -7.08% (inactive)
Cc1ccc(NC(=O)N(Cc2ccc3c(c2)OCO3)C2CCN(Cc3ccccc3)CC2)cc1F |  | -5.54% (inactive)
CCn1cc(CN2CCCC(C(=O)c3cccc(C(F)(F)F)c3)C2)cn1 (stereo not given) |  | 0.0302% (inactive)
O=C(NCC1=C(c2ccc3ccccc3c2)C[C@@H]2CC[C@H]1N2Cc1ccco1)c1cccs1 |  | -17% (inactive)
CCOC(=O)[C@]12Cc3ccccc3[C@H]1N(C1CCCCC1)C(=O)c1cc(OC)ccc12 | 4.61 µM (active) | 
O=c1[nH]c2ccccc2n1C1CCN(C(c2ccnc3ccccc23)c2nnnn2Cc2ccccc2)CC1 (stereo not given) |  | -2.56% (inactive)
CCOC(=O)CNC(=O)N1Cc2cc(N3CCCCC3)ccc2-n2nncc2C1 |  | -0.0736% (inactive)
c1ccc(N2Cc3ccccc3-n3nncc3C2)nc1 |  | -7.89% (inactive)
O=P(OC1=CCCCC1)(c1ccccc1)c1ccccc1 |  | 0% (inactive)
S=C(NCCc1ccccc1)N1Cc2cc(N3CCOCC3)ccc2-n2nncc2C1 |  | 0.0564% (inactive)
COC1C(O)C(C)OC(OC2CCC3(C=O)C(CCC4C3CCC3(C)C(C5=CC(=O)OC5)CCC43O)C2)C1O (stereo not given) | 0.0058 µM (active) | 
CCCCCCN=C(CC)c1c(O)n(CCCC)c(=O)[nH]c1=O | 18.4 µM (active) | 

— PubChem BioAssay AID1347075 (National Center for Advancing Translational Sciences (NCATS), 2019)
